SMILES strings stand for the structures. “And” between values parts separate entries of the source, which are not always exact repeats. Equal values may be shown once. The source made the active and inactive calls. No rule for the calls is given here.

The conditions of the assay: Ebola virus entry assay, reporter ratio channel; AC50: Channel type: primary unless noted; outcome: Channel type: primary unless noted.
Regarding `Cc1ccc(-n2nc(C(C)(C)C)cc2NC(=O)Nc2ccc(OCCN3CCOCC3)c3ccccc23)cc1`, the AC50 was 20 µM (active). As to `CC(C)C[C@H](NC(=O)[C@H](CCc1ccccc1)NC(=O)CN1CCOCC1)C(=O)N[C@@H](Cc1ccccc1)C(=O)N[C@@H](CC(C)C)C(=O)[C@@]1(C)CO1`, the AC50 was 0.708 µM (active). In the case of `C=CC(=O)Nc1cc2c(Nc3ccc(F)c(Cl)c3)ncnc2cc1OCCCN1CCOCC1`, the AC50 was 2.82 µM (active). On to `Oc1cc(Cl)ccc1Oc1ccc(Cl)cc1Cl`, for which the AC50 was 7.08 µM (active) and 14.1 µM (active).

As for `CC1=C(/C=C/C(C)=C/C=C/C(C)=C/C(=O)Nc2ccc(O)cc2)C(C)(C)CCC1`, the AC50 was 39.8 µM (active). Turning to `COc1ccc(C(=O)c2c(C)n(CCN3CCOCC3)c3ccccc23)cc1`, the AC50 was 35.5 µM (active). Consider `COc1cc(Nc2c(C#N)cnc3cc(OCCCN4CCN(C)CC4)c(OC)cc23)c(Cl)cc1Cl`, for which the AC50 is 1.41 µM (active). `Fc1ccc(C(OCCN2CCN(CCCc3ccccc3)CC2)c2ccc(F)cc2)cc1`: the AC50 is 2.82 µM (active).

Regarding `COc1cc2c(N3CCN(C(=O)Nc4ccc(OC(C)C)cc4)CC3)ncnc2cc1OCCCN1CCCCC1`, the AC50 was 10 µM (active). Regarding `O=c1[nH]c2ccccc2n1CCCN1CCC(n2c(=O)[nH]c3cc(Cl)ccc32)CC1`, the concentration at half-maximal activity (AC50) is 25.1 µM (active). `O=c1oc2ccccc2c(O)c1C(CC(O)c1ccc(-c2ccc(Br)cc2)cc1)c1ccccc1` (configuration not stated): the outcome was inactive. `COc1cccc2c1C(=O)c1c(O)c3c(c(O)c1C2=O)C[C@@](O)(C(=O)CO)C[C@@H]3O[C@H]1C[C@H](N)[C@H](O)[C@H](C)O1`: the AC50 was 14.1 µM (active).

The values are drawn from PubChem BioAssay (NCATS).
